# HCV inh: inhibitors of hepatitis C virus infection; Huh7.5.1 HCVcc-Cre infection, luciferase reporter, 44 h; Potency, µM (top dose mostly 41.8 µM), hits mostly inhibitors; actives 3.4% (n = 340,000)
#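 Compounds are dispensed onto cells plated 4 h earlier at 1,000 per well, with HCVcc-Cre virus (about 0.5 moi) added next. Following 44 h of culture, luminescent signal is measured for 15 sec after 15 min with substrate at room temperature.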
# SARS PLpro yeast: SARS-CoV PLP inhibition in yeast; S. cerevisiae expressing SARS-CoV PLpro, growth rescue; Potency, µM (doses to about 32.9 µM), actives largely listed as activators; actives 0.19% (n = 330,000); AID 485353; calls by dose curve; note: nearly all actives have a fitted effect of over 55% in size
# Pf growth 48h: inhibits P. falciparum growth in the first generation, 48 h; P. falciparum luciferase growth in erythrocytes, 48 h; Potency, µM (titrated, usually from 28.7 µM), hits mostly inhibitors; actives 5.9% (n = 310,000); AID 504832
#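 Luciferase-expressing P. falciparum in infected erythrocytes (2% hematocrit, 0.1% parasitemia final) in RPMI 1640/0.5% Albumax were exposed to compound for 48 hours at 37 C, 5% CO2; growth read as luminescence.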
# HCMV inh: human cytomegalovirus inhibition; HFF cells, HCMV-luciferase reporter, 72 h; active compounds read low; activity change, negative = inhibition, % at 57.5 µM; actives 4.5% (n = 410,000); in the data active = activity change below about -60%; inconclusive = no clear call, values can overlap the other calls; inactive = above about -39%
#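 After 16 h attachment at 37C, HFF cells received test compound and HCMV-luciferase (1 PFU/cell); reporter luminescence read 72 h later, data normalized against buffer-only and known inhibitor Salinomycin.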
# Pf growth 96h: P. falciparum growth inhibition at 96 hour, primary screen for plastid delayed-death inhibitors. P. falciparum luciferase reporter growth, 96 h. Potency, µM (top dose mostly 28.7 µM), actives largely listed as inhibitors. actives 6.9% (n = 320,000)
#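 Two-generation exposure (96 h) targets delayed-death phenotype. Reporter parasites carrying integrated firefly luciferase, in red cells at 2% hematocrit and 0.05% parasitemia final, kept at 37 C, 5% CO2; luminescence loss indicates inhibition.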
# Sm TGR block: inhibitors of Schistosoma mansoni thioredoxin glutathione reductase. Q962Y6. purified TGR, DTNB reduction, TNB absorbance 405 nm. actives 3% (n = 360,000). AID 485364. Potency, µM (top dose mostly 114 µM), usual class: inhibitors; note: nearly all actives have a fitted effect of over 60% in size
#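 Kinetic colorimetric format: TGR-catalysed, NADPH-driven DTNB reduction monitored via TNB absorbance. Enzyme dispensed at 20 nM; compound exposure 15 min at room temperature before reaction start.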
# A number is an active result; 0 = inactive; ? = inconclusive; - = no result given; ! = repeats disagree; [ ] = dose if it differs, or a comment. In the library only some 15% were active in any assay of this set; here they are far more common. Unless noted, calls come from the whole dose curve; as a rule, active = well fitted curve in the direction sought with a large enough effect; inconclusive = small, poorly fitted or top-dose-only effect, or another doubt; inactive = no such curve, though single readings can be large; an effect the other way counts as inactive or inconclusive.
SMILES,HCV inh,SARS PLpro yeast,Pf growth 48h,HCMV inh,Pf growth 96h,Sm TGR block
CC1=C(C(=O)OCCCBr)C(c2ccc3c(c2)OCO3)NC(=O)N1 (stereo not drawn),0,0,?,-,?,25.1µM
O=C(c1cccn2c(=O)c3ccc(Cl)cc3nc12)N1CCN(Cc2ccc3c(c2)OCO3)CC1,0,0,0,0,7.38µM,0
C[C@H]1[C@H](NC(=O)/C(=N/OC(C)(C)C(=O)O)c2csc(N)n2)C(=O)N1S(=O)(=O)O (stereo in doubt),-,-,0,-,0,-
CCC(=O)N1CCc2cc(S(=O)(=O)NCCC(=O)NCc3ccccc3OC)ccc21,0,0,0,0,?,0
CC(NCCN(C)C)C(=O)C12CC3CC(CC(C3)C1)C2 (stereo not drawn),0,0,?,0,5.86µM,0
COC(CNC(=O)C(=O)Nc1ccc2c(c1)N(S(=O)(=O)c1cccs1)CCC2)OC,?,0,?,0,0,0
CCOC(=O)c1sc(NC(=O)c2cccc(S(=O)(=O)N3CCN(C)CC3)c2)cc1C,?,0,2.33µM,0,0,0
c1ccc(OCc2noc(CN3CCC(C4CCCCC4)C3)n2)cc1 (stereo not drawn),0,0,?,-61.5,0,0
CCNC(=O)C1(c2ccccc2)CCCC1,0,-,0,0,0,0
O=C(CCC(=O)Nc1ccc(F)cc1)N/N=C/c1ccccc1,0,0,0,0,1.47µM,0
O=C(CCC(=O)Nc1ccc(F)cc1)N/N=C/c1ccc(Br)cc1,0,0,0,0,3.7µM,0
N=C(N)c1ccc2cc(OC(=O)c3ccc(N=C(N)N)cc3)ccc2c1,-,-,12µM,0,1.07µM,-
CCc1ccc(NC(=S)N(CCN2CCOCC2)Cc2ccccc2F)cc1,0,0,0,?,0,0
CCn1c(CNC(=O)c2ccc(OC)cc2)nnc1SCC(=O)Nc1ccccc1,-,-,-,0,-,0
CC(C)CCNC(=O)C(=O)Nc1ccc2c(c1)N(S(=O)(=O)c1cccs1)CCC2,?,0,5.86µM,0,?,0
COc1cc(C(=O)OC2C[C@H]3CC[C@@H](C2)N3)ccc1O (stereo partly drawn),0,0,12µM,0,?,0
CCCC(=O)NC(c1cccs1)c1cc(Cl)c2cccnc2c1O (stereo not drawn),3.16µM,0,3.7µM,-114.1,?,0
Cn1c(=O)c2c(nc(CN3CCN(Cc4ccccc4)CC3)n2Cc2ccc(Cl)cc2)n(C)c1=O,?,0,-,-103.4,2.62µM,0
Cc1ccc(C(=O)N2CCN3C(=O)c4ccccc4C23c2ccc(Cl)cc2)cc1 (stereo not drawn),10µM,0,-,-71.2,6.57µM,0
O=C(N/N=C(\c1ccccc1)c1ccccn1)c1ccccc1Cl,?,0,2.33µM,-113.5,2.62µM,0
Cc1cc(C)cc(C(=O)OC2CC3CCC(C2)N3C)c1 (stereo not drawn),-,-,0,-,0,-
Cc1nnc(SCC(=O)N2CCCCC2)s1,?,0,0,0,-,0
COc1cc(-c2nnc(SCC(=O)c3cc(C)n(CC4CCCO4)c3C)o2)cc(OC)c1OC (stereo not drawn),?,0,8.28µM,0,0[5.75 µM],0
CCOC(=O)C1=C(C)N=c2s/c(=C\c3ccc(OCC(=O)O)cc3)c(=O)n2C1c1ccccc1OC (stereo not drawn),0,0,1µM,0,0,0
O=[N+]([O-])c1ccc(Cl)c([N+](=O)[O-])c1,?,-,10.4µM,-73.9,?,2.24µM
SMILES,HCV inh,SARS PLpro yeast,Pf growth 48h,HCMV inh,Pf growth 96h,Sm TGR block
Cc1cccc(C(c2c(C)nn(-c3ccccc3)c2N)c2c(C)nn(-c3ccccc3)c2N)c1,0,0,0,0,?,0
CS(=O)(=O)N(CC(=O)N1CCCCCC1)c1cccc(F)c1,0,0,0,0,?,0
COc1ccc(CNC(=O)[C@@H](NC(=O)C2CCN(C(=O)[C@@H](N)CCSC)CC2)C(C)C)cc1,0,0,0,0,0,0
CCCCN1C[C@H](C)[C@@H](CC(=O)NC)C1=O,-,-,-,0,-,-
O=c1cc(CN2CCCCCC2)nc2sccn12,0,0,0,0,?,-
Cc1cc(C(=O)CSc2nnc(-c3ccc(F)cc3)o2)c(C)n1CC1CCCO1 (stereo not drawn),0,0,0,?,13.1µM,0
COc1ccc(Cc2n[nH]c(=O)c3ccccc23)cc1OC,0,0,0,0,0,0
O=C(N/N=C/c1ccncc1)c1ccc(OCc2ccccc2)cc1,0,0,?,-62,?,0
CC(C)c1ccc(NC(=O)NN2CCOCC2)cc1,0,0,0,0,0,0
Cc1nn(C)cc1S(=O)(=O)Nc1ccccc1Br,0,0,0,0,0,0
Cc1cc(C)c[n+](C2=C([O-])c3ccccc3C(=O)/C2=N\S(=O)(=O)c2cccs2)c1,?,0,1.9µM,0,?,0
CCN(CC)S(=O)(=O)c1ccc2c(c1)oc(=O)n2CC(=O)NC1CCCCC1,0,0,0,0,?,0
Cc1ccc(-n2c(SCC(N)=O)nc3c(oc4ccccc43)c2=O)cc1,0,0,0,0,0,0
CC1=C(C(=O)OCc2ccc3c(c2)OCO3)C(c2ccc(F)cc2)NC(=O)N1 (stereo not drawn),?,0,0,-,0,0
O=C(C1CC1)N1CCc2cc(Br)cc(S(=O)(=O)N3CCOCC3)c21,0,0,5.2µM,0,0,0
COCC(=O)N1CCC(n2nccc2NC(=O)CCOc2ccccc2)CC1,?,0,0,0,12µM,0
COc1ccc(Nc2nccc(-c3ccc(C#N)cc3)n2)cc1,0,0,0,0,5.86µM,0
COc1ccc(Cc2nccc3cc(OC)c(OC)cc23)cc1OC,3.2µM!,0,?,-77,?,0
CCN(CC)S(=O)(=O)c1ccc(N2CCOCC2)c(NC(=O)c2ccc(N3CCCC3=O)cc2)c1,?,0,7.4µM,0,15µM,0
Cc1nc2ccc(F)cc2cc1C(=O)NCC1CCCO1 (stereo not drawn),0,0,?,0,6.6µM,0
CCc1nnc(NS(=O)(=O)c2ccc(NC(=S)NC(=O)c3ccccc3)cc2)s1,0,0,0,0,0,39.8µM
CCOCCc1nnc(NC(=O)C(=O)c2cc(C)n(-c3cccc(C)c3)c2C)s1,-,-,-,0,-,0
Cn1c(SCC(=O)Nc2nccs2)nnc1-c1ccc(S(=O)(=O)N2CCCC2)cc1,0,0,-,0,6.6µM,0
O=C(O)Cc1ccc(N=Nc2c(O)c(C(=O)O)cc3ccccc23)cc1,0,0,0,0,?,0
CC(=O)c1cccc(OCC(O)CN2CCN(C(=O)c3ccco3)CC2)c1 (stereo not drawn),0,0,0,0,0,0
Cc1ccccc1CSc1nn2c(=O)c(C)nnc2s1,0,0,5.2µM,0,?,0

# Assay outcomes deposited in PubChem BioAssay by National Center for Advancing Translational Sciences (NCATS).
